PubChem BioAssay AID651949 (Broad Institute, 2012)
Entries with a potency or affinity are not part of this list. Calls of active or inactive are those of the source.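 How the source made its calls: active means compounds lowering cell ATP signal whose fitted half-maximal concentration is at most twice the top tested dose; inconclusive means flat curve with 30 to 70% signal loss, or poor fit; inactive means the rest.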

Test: viability loss in HEK293T cells – cell-based, CellTiter-Glo luminescence, dry powder, set 6, cytotoxicity control, dose response (AID 651949)

SMILES | outcome
Clc1ccc(-c2nnc(SCc3ccccc3)o2)cc1 | inactive
c1ccc(CSc2nnc(-c3ccccc3)o2)cc1 | inactive
